Source: the supplement of paper PMC6897291
Where a name gives a salt, the structure may show the parent alone.

What was measured:
[1] = test system: U-2932; assay: growth inhibition by drug alone (1 - RLU/untreated control) (fraction); higher = stronger inhibition; settings: 177Lu-lilotomab satetraxetan 0 ug/ml
Summary of the method: (§1)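 Compound doses on the pre-printed Selleck Cambridge Cancer Compound library plates were 10/100 nM for RIVA cells and 10/1,000 nM for U-2932 cells, seeded at 3,000 cells/well. Before seeding, cells were washed after 18 h with or without a radiolabelled anti-CD37 antibody conjugate (~600 MBq/mg; 0.5 µg/ml RIVA, 1 µg/ml U-2932). Growth inhibition was derived from RealTime-Glo luminescence relative to untreated no-drug control wells. Readings were taken daily starting on day 3, each after 1 h at 37°C, and each well's RLU was divided by the mean of 48 such wells per plate and subtracted from 1.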

[2] = test system: RIVA; assay: as above; settings: 177Lu-lilotomab satetraxetan 0 ug/ml
Summary of the method: as §1

[3] = test system: U-2932; assay: growth inhibition by drug plus 177Lu-lilotomab satetraxetan (1 - RLU/untreated control) (fraction); higher = stronger inhibition; settings: 177Lu-lilotomab satetraxetan 1 ug/ml
Summary of the method: as §1

[4] = test system: RIVA; assay: as above; settings: 177Lu-lilotomab satetraxetan 0.5 ug/ml
Summary of the method: as §1

Row | Compound | growth inhibition by drug alone ([1]; 10 nM, time (day): 3) | growth inhibition by drug alone ([1]; 10 nM, time (day): 4) | growth inhibition by drug alone ([1]; 10 nM, time (day): 5) | growth inhibition by drug alone ([1]; 10 nM, time (day): 6) | growth inhibition by drug alone ([1]; 1000 nM, time (day): 3) | growth inhibition by drug alone ([1]; 1000 nM, time (day): 4) | growth inhibition by drug alone ([1]; 1000 nM, time (day): 5) | growth inhibition by drug alone ([1]; 1000 nM, time (day): 6) | growth inhibition by drug alone ([2]; 10 nM, time (day): 3) | growth inhibition by drug alone ([2]; 10 nM, time (day): 4) | growth inhibition by drug alone ([2]; 10 nM, time (day): 5) | growth inhibition by drug alone ([2]; 10 nM, time (day): 6) | growth inhibition by drug alone ([2]; 100 nM, time (day): 3) | growth inhibition by drug alone ([2]; 100 nM, time (day): 4) | growth inhibition by drug alone ([2]; 100 nM, time (day): 5) | growth inhibition by drug alone ([2]; 100 nM, time (day): 6) | growth inhibition by drug plus 177Lu-lilotomab satetraxetan ([3]; 10 nM, time (day): 3) | growth inhibition by drug plus 177Lu-lilotomab satetraxetan ([3]; 10 nM, time (day): 4) | growth inhibition by drug plus 177Lu-lilotomab satetraxetan ([3]; 10 nM, time (day): 5) | growth inhibition by drug plus 177Lu-lilotomab satetraxetan ([3]; 10 nM, time (day): 6) | growth inhibition by drug plus 177Lu-lilotomab satetraxetan ([3]; 1000 nM, time (day): 3) | growth inhibition by drug plus 177Lu-lilotomab satetraxetan ([3]; 1000 nM, time (day): 4) | growth inhibition by drug plus 177Lu-lilotomab satetraxetan ([3]; 1000 nM, time (day): 5) | growth inhibition by drug plus 177Lu-lilotomab satetraxetan ([3]; 1000 nM, time (day): 6) | growth inhibition by drug plus 177Lu-lilotomab satetraxetan ([4]; 10 nM, time (day): 3) | growth inhibition by drug plus 177Lu-lilotomab satetraxetan ([4]; 10 nM, time (day): 4) | growth inhibition by drug plus 177Lu-lilotomab satetraxetan ([4]; 10 nM, time (day): 5) | growth inhibition by drug plus 177Lu-lilotomab satetraxetan ([4]; 10 nM, time (day): 6) | growth inhibition by drug plus 177Lu-lilotomab satetraxetan ([4]; 100 nM, time (day): 3) | growth inhibition by drug plus 177Lu-lilotomab satetraxetan ([4]; 100 nM, time (day): 4) | growth inhibition by drug plus 177Lu-lilotomab satetraxetan ([4]; 100 nM, time (day): 5) | growth inhibition by drug plus 177Lu-lilotomab satetraxetan ([4]; 100 nM, time (day): 6)
1 | Cc1ccnc(NS(=O)(=O)c2ccc(NC(=O)Nc3ccc(S(=O)(=O)Nc4nccc(C)n4)cc3)cc2)n1 | 0.175 | 0.112 | -0.00245 | -0.0763 | 0.114 | 0.089 | -0.0667 | -0.0262 | 0.0129 | 0.0204 | -0.0366 | -0.304 | -0.284 | -0.137 | -0.166 | -0.281 | 0.0395 | 0.0885 | 0.162 | 0.182 | 0.099 | 0.13 | 0.195 | 0.303 |  |  |  |  |  |  |  | 
2 | CCC[C@H](NC(=O)/C(C#N)=C/c1cccc(Br)n1)c1ccccc1 | 0.109 | 0.0652 | -0.0661 | -0.128 | 0.0251 | 0.0639 | -0.0194 | -0.182 | -0.0156 | -0.0305 | -0.179 | -0.663 | -0.455 | -0.31 | -0.323 | -0.514 | 0.0639 | 0.1 | 0.129 | 0.098 | 0.0285 | 0.0599 | 0.115 | 0.183 | 0.529 | 0.596 | 0.601 | 0.61 | 0.35 | 0.448 | 0.465 | 0.478
3 | Cn1cnc([N+](=O)[O-])c1Sc1ncnc2[nH]cnc12 [Azathioprine (Azasan, Imuran)] | 0.0201 | -0.00369 | 0.00367 | 0.0444 | 0.0785 | 0.0404 | 0.00445 | 0.131 | -0.0287 | -0.0923 | -0.12 | -0.24 | -0.168 | -0.224 | -0.259 | -0.337 | 0.00188 | 0.0643 | 0.101 | 0.167 | 0.0755 | 0.0766 | 0.124 | 0.326 | 0.505 | 0.533 | 0.565 | 0.573 | 0.444 | 0.518 | 0.521 | 0.529
4 | Clc1ccc(Nc2nnc(Cc3ccncc3)c3ccccc23)cc1 [Vatalanib dihydrochloride (PTK787)] | 0.0493 | 0.0329 | -0.0325 | -0.0722 | 0.00749 | 0.0478 | -0.0105 | -0.12 | -0.0393 | -0.0522 | -0.084 | -0.232 | -0.0903 | -0.0658 | -0.0924 | -0.165 | -0.0142 | 0.0115 | 0.0124 | 0.0638 | -0.0725 | 0.0231 | -0.00359 | -0.0503 | 0.334 | 0.509 | 0.527 | 0.534 | 0.328 | 0.442 | 0.439 | 0.426
